# From PubChem BioAssay
# Compounds with a hit are over-represented: about 1.8% of the library has one in this group of screens.
# p53ts 32C tox: qHTS Screen for Compounds that Selectively Target Cancer Cells with p53 Mutations: Cytotoxicity of p53ts Cells at the Permissive Temperature; H1299-p53A138V at 32C, ATP luminescence viability, 24 h; Potency, µM (titrated, usually from 46.1 µM), for the others: at the top dose activity change, negative = cytotoxicity, usual class: cytotoxic; 0.93% of 130,000 active; AID 924, 2007;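 further: 0% = DMSO and -100% = full killing by reference compound; nearly all actives have a fitted effect of over 55% in size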
#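 Viability by ATPlite luminescence after 24 h compound treatment (up to 46 uM) at the permissive 32C. Cells are H1299 carrying p53 A138V. Scale runs from DMSO basal to 100 uM tamoxifen as full kill; AC50 from Hill fits.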
# p53ts 39C kill: qHTS Screen for Compounds that Selectively Target Cancer Cells with p53 Mutations: Cytotoxicity of p53ts Cells at the Nonpermissive Temperature; H1299-p53A138V viability at 39C, ATP luminescence, 24 h; Potency, µM (series often up to 46.1 µM), inactives show at the top dose activity change, negative = cell killing, most hits filed as cytotoxic; 1.5% of 130,000 active; further: on the % scale 0 is the no-effect control and ±100 the full control effect; nearly all actives have a fitted effect of over 55% in size
# Peg3 imprint: qHTS Assay for Compounds that Induce Erasure of Genomic Imprints; mouse ES Peg3-LacZ reporter, beta-gal luminescence, 40 h; Potency, µM (series often up to 60.7 µM), for inactives: top-dose activity change, positive = activation, actives largely listed as activators; 0.02% of 110,000 active; AID 1948, 2009
#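 Gelatin-coated wells received 300 freshly trypsinized female ES cells with a Peg3LacZ-Neo reporter on the maternal allele, then incubated 40 hours at 37C. BetaGlo was added for 5 minutes at room temperature before a single luminescence read.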
# IkB sig inh: IkB Signaling. 0.04% of 110,000 active. Potency, µM (highest dose often 57.1 µM), for inactives: at the top dose IkBa stabilization activation. ABC-DLBCL IkBa-CBG/CBR dual luciferase ratio, 4 h; response scale: scaled: untreated 0%, proteasome inhibitor 100%; active means well fitted curve in the direction sought with a large enough effect in the signal ratio, not every such curve was filed as active; inconclusive means small, poorly fitted or top-dose-only effect, or a change in a side signal; the % refers to the signal ratio;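 further: the direction sought is a rising ratio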
#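 Curves were fitted separately to fusion (green), unfused (red) and ratio luminescence, then classed by r2, magnitude and activity. Cells: OCI-Ly3, 4 h compound plus doxycycline at 37C; 10 uM MG-132 defined full response.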
# * = called active by the depositor; ? = inconclusive; nt = no result shown; ! = not active in a repeat; [ ] = remark or other dose. Unless noted, the call rests on the fitted dose curve; in most records, active means well fitted curve in the direction sought with a large enough effect; inconclusive means small, poorly fitted or top-dose-only effect, or another doubt; inactive means no such curve, though single readings can be large; an effect the other way counts as inactive or inconclusive. Potency means the concentration at half of the fitted maximal effect.
SMILES,p53ts 32C tox,p53ts 39C kill,Peg3 imprint,IkB sig inh
Cc1cccc(OCC(O)Cn2c(=N)n(CCN3CCCCC3)c3ccccc32)c1 (stereo not given),-15.2%,12.6µM*,-31.6%,?
CN(C)Cc1ccccc1-c1cc(NCc2ccccc2)ncn1,-7.1%,-9.7%,1.9%,-1.4%[11.4 µM]
O=C(Nc1cccc(Br)c1)c1cc(-c2ccc3c(c2)OCCO3)on1,?,?,-41.7%[10.9 µM],?
Nc1ncnc2c1c(I)cn2C1OC(CO)C(O)C1O (stereo not given),28.7%,18.2%,-35.2%,nt
COc1ccc2nc(NC(=O)c3nc(SCc4ccccc4F)ncc3Cl)sc2c1,5.4%,-19.7%,14.0%[10.9 µM],-0.4%
CCN(CCCNC(=O)c1cc2c(=O)n(C)c3ccccc3c2s1)Cc1ccccc1,1.1%,12.6µM*,-7.1%[10.9 µM],?
CN(C)C(=O)c1ccc(-c2nccc(NCc3cccs3)n2)cc1,5.9%,-13.1%,?,-0.5%[11.4 µM]
CCCCCN=Cc1c(C)[nH]n(-c2nc3ccccc3s2)c1=O,1µM*,0.794µM*,-96.6%,?
Cc1nn2cc(-c3ccc(OC(C)C)cc3)nc2s1,12.6µM*,10µM*,-62.7%[10.9 µM],-4.0%
CN(C)CCCNc1cc(N2CCN(C3CCCCC3)CC2)c2noc3c2c1C(=O)c1ccccc1-3,-12.0%,20µM*,-12.5%[10.9 µM],-0.5%
COc1ccc(NC(=O)c2ccc(-c3ccc(-c4noc(C)n4)cc3C)cc2)cc1OCCN(C)C,25.1µM*,7.94µM*,-33.9%,?
O=C(CSc1nc2c(oc3ccccc32)c(=O)[nH]1)Nc1cccc(Cl)c1,10µM*,7.94µM*,12.6%[10.9 µM],?
O=C(Nc1cc2c(cc1C(=O)c1ccccc1)OCCO2)c1ccc(Br)cc1,-5.7%,20µM*,-17.0%[10.9 µM],6.1%
CN[C@@H]1[C@H](O)[C@H](NC)[C@@H]2O[C@]3(O)C(=O)C[C@@H](C)O[C@H]3O[C@@H]2[C@H]1O,nt,nt,nt,0.7%[11.4 µM]
Cc1ccc(C2c3c(-c4ccccc4O)n[nH]c3C(=O)N2CCCO)cc1 (stereo not given),18.9%,1.3%,-10.0%[10.9 µM],?
COC(=O)c1c(NC(=O)c2ccc(C)o2)sc2c1CCCCC2,-12.7%,-28.2%,-34.1%,9.1%
Cc1ccc2nc(NC(=O)c3cccs3)sc2c1,?,7.94µM*,nt,?
O=C(Nc1ccc(N2CCCC2)c(Cl)c1)c1ccco1,10µM*,7.94µM*,-29.0%,-2.9%
CN1CCN(c2ccnc(-c3ccoc3)n2)CC1,3.9%,16.3%,-10.2%,-1.9%[11.4 µM]
CC(C)CCNC(=O)c1cccc(Nc2nc3ccccc3n3nnnc23)c1,?,10µM*,-19.3%[10.9 µM],?
OCCN1CCN(CCC=C2c3ccccc3Sc3ccc(Cl)cc32)CC1,-6.8%[20.6 µM],-10.2%[20.6 µM],3.5%[16.8 µM],1.2%[25.6 µM]
CC(=O)Nc1nnc(SCc2cc(=O)c3cc(C)ccc3[nH]2)s1,6.3%,0.9%,16.1%[10.9 µM],0.7%
COc1ccc2nc(NC(=O)c3cc(=O)c4ccccc4o3)sc2c1,?,10µM*,-8.7%[10.9 µM],?
Cn1cc(-c2cc3n(n2)CCC(=O)N3CCCC(=O)Nc2ccc(Cl)cc2)c2ccccc21,-2.4%,-3.4%,-19.7%[10.9 µM],?
CCN1C=CC(=C2C(=O)c3ccccc3C2=O)C=C1,0.251µM*,0.251µM*,-93.9%,?
SMILES,p53ts 32C tox,p53ts 39C kill,Peg3 imprint,IkB sig inh
COC(=O)CCN(c1ccccc1)C(CNS(=O)(=O)c1ccccc1)c1ccccc1 (stereo not given),25.5%,-25.7%,-6.3%[10.9 µM],?
Clc1ccccc1OCc1nc(-c2ccccn2)no1,?,?,-76.8%,?
CCCOCc1cc(CN2CCN(c3ccccc3OC)CC2)c(O)c2ncccc12,15.8µM*,10µM*,-38.6%[10.9 µM],?
COc1c(-c2coc3cc4c(cc3c2=O)CC(O)C(C)(C)O4)ccc2c1C=CC(C)(C)O2 (stereo not given),?,25.1µM*,-34.4%,nt
Cc1ccc2nc3c(c(Nc4ccc(C)c(C)c4)c2c1)CCC3,?,10µM*,-9.6%[10.9 µM],?
COc1ccc(C2CC(c3c(O)cc(C)oc3=O)=NCCS2)c(OC)c1 (stereo not given),3.98µM*,2.51µM*,-16.5%,-1.4%
CCc1nnc(NC(=O)c2c(OC)cccc2OC)s1,6.0%,3.7%,-1.6%,0.7%
CCOc1ccc(NC(=O)c2ncn(-c3ccccc3)n2)cc1,-12.5%,-22.8%,-7.0%[10.9 µM],?
COc1ccc(CC(=O)Nc2cccc(-c3nnc(-c4ccc(C)cc4)o3)c2)cc1OC,?,-9.3%,-17.0%,?
N=c1cc(C2(O)CCCCC2)n2c(nc3ccccc32)s1,1µM*,1.26µM*,-51.2%,0.3%
CC(C)c1ccc(-c2noc(SCC(=O)N(C)c3ccc(F)cc3)n2)cc1,0.7%,-16.8%,-16.7%[10.9 µM],4.2%
CN(C)Cc1ccccc1-c1nc(N(C)C)c2ccccc2n1,-9.8%,-23.0%,-20.3%,-5.5%[11.4 µM]
Cn1c(C(=O)NCCc2ccccc2)cc2sc(Cl)cc21,15.8µM*,12.6µM*,-21.9%[10.9 µM],5.1%
COc1ccccc1-c1cc(C(F)(F)F)nc(S(=O)(=O)CCCC(=O)Nc2cc(Br)ccc2O)n1,20µM*,?,-16.7%[10.9 µM],?
Cc1cc(NCCN2CCOCC2)n2ncc(-c3ccccc3)c2n1,-3.9%,-7.0%,0.5%,1.2%
CCc1ccc(C(=O)c2cn(CC(=O)Nc3ccc4c(c3)OCO4)c3ccc(CC)cc3c2=O)cc1,?,12.6µM*,-26.9%[10.9 µM],-0.1%
CC(=O)Nc1ccc2nc(-c3ccccn3)[nH]c2c1,3.98µM*,6.31µM*,-77.9%,0.7%
COc1ccccc1OCCSc1nc(-c2ccc(C(C)(C)C)cc2)nc2cc(=O)[nH]n12,35.9%,56.1%,-2.9%[10.9 µM],?
Cc1cc(Nc2cccc(F)c2)nc(-c2ccccc2O)n1,?,15.8µM*,-23.0%,?
CCC(=O)Nc1cccc(-c2nc3ccccc3c(=O)o2)c1,12.6µM*,10µM*,-48.2%,?
c1ccc(CN2CCN(c3nc4ccccc4n4cnnc34)CC2)cc1,-12.7%,-0.9%,-17.1%,-3.1%
Cn1c(NC(=O)c2cc(-c3ccc4c(c3)OCO4)nc3ccccc23)cc(=O)n(C)c1=O,15.8µM*,12.6µM*,-10.3%,0.5%
COc1ccc2oc(-c3ccc(O)cc3)cc(=O)c2c1,5.01µM*,7.94µM*,-86.6%,0.1%[11.4 µM]
COc1ccc(CNC(=O)c2cc3cc(OC)ccc3oc2=O)cc1,10.3%,-21.6%,5.1%[10.9 µM],-2.1%
